Test results reported in the supplement of paper PMC6555819.

Experiments:
Assay in all cases: PBM binding z-score (relative to random genomic background probes); higher = stronger binding; sequences stand for … in GC…GCGATTGACAGCGTAGAATGAAGG
[1] = test system: FXR:RXRa (NR concentration 270 nM, RXRa partner concentration 90 nM)
How it was run: (§1)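 Custom Agilent 4×180K protein-binding microarrays carried double-stranded probes. Their 34-nt variable regions held direct-repeat seeds, single-nucleotide variants, half-site ablations and random human genomic background sequences. Arrays were incubated 1 h with ligand-free nuclear receptor dimers in PBS pH 7.4, 2% milk, 0.02% Triton X-100, 1 mM DTT, 0.2 mg/mL BSA and 0.4 mg/ml salmon testes DNA. Antibodies against each partner (one per run) detected binding, and scanned fluorescence was regression-normalized. Binding z-scores use random background probes as reference.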

[2] = test system: LXRa:RXRa (NR concentration 270 nM, RXRa partner concentration 90 nM)
How it was run: as §1

[3] = test system: LXRa homodimer (NR concentration 270 nM)
How it was run: as §1

[4] = test system: LXRb:RXRa (NR concentration 270 nM, RXRa partner concentration 90 nM)
How it was run: as §1

[5] = test system: LXRb homodimer (NR concentration 270 nM)
How it was run: as §1

[6] = test system: PPARa:RXRa (NR concentration 270 nM, RXRa partner concentration 90 nM)
How it was run: as §1

[7] = test system: PPARg:RXRa (NR concentration 180 nM, RXRa partner concentration 90 nM)
How it was run: as §1

[8] = test system: PPARg:RXRa 270nM:90nM, anti-RXR (NR concentration 270 nM, RXRa partner concentration 90 nM)
How it was run: as §1

[9] = test system: PPARg:RXRa 30nM:10nM, anti-RXR (NR concentration 30 nM, RXRa partner concentration 10 nM)
How it was run: as §1

[10] = test system: PPARg:RXRa 90nM:30nM, anti-RXR (NR concentration 90 nM, RXRa partner concentration 30 nM)
How it was run: as §1

[11] = test system: PPARg:RXRa DBDmut IVT, anti-RXR (DBD mutation: RXRa K156A/R161A, NR concentration 270 nM, RXRa partner concentration 90 nM)
How it was run: as §1

[12] = test system: PPARg:RXRa IVT, anti-PPARg (NR concentration 270 nM, RXRa partner concentration 90 nM)
How it was run: as §1

[13] = test system: PPARg DBDmut:RXRa IVT, anti-PPARg (DBD mutation: PPARg1 K132A/R137A, NR concentration 270 nM, RXRa partner concentration 90 nM)
How it was run: as §1

[14] = test system: PPARg DBDmut IVT, anti-PPARg (DBD mutation: PPARg1 K132A/R137A, NR concentration 270 nM)
How it was run: as §1

[15] = test system: PPARg homodimer (NR concentration 180 nM)
How it was run: as §1

[16] = test system: PXR:RXRa (NR concentration 270 nM, RXRa partner concentration 90 nM)
How it was run: as §1

[17] = test system: PXR homodimer (NR concentration 270 nM)
How it was run: as §1

[18] = test system: RARa:RXR (NR concentration 270 nM, RXRa partner concentration 90 nM)
How it was run: as §1

[19] = test system: RARa homodimer (NR concentration 270 nM)
How it was run: as §1

[20] = test system: RARb:RXRa (NR concentration 270 nM, RXRa partner concentration 90 nM)
How it was run: as §1

Sequence | PBM binding z-score [1] | PBM binding z-score [2] | PBM binding z-score [3] | PBM binding z-score [4] | PBM binding z-score [5] | PBM binding z-score [6] | PBM binding z-score [7] | PBM binding z-score [8] | PBM binding z-score [9] | PBM binding z-score [10] | PBM binding z-score [11] | PBM binding z-score [12] | PBM binding z-score [13] | PBM binding z-score [14] | PBM binding z-score [15] | PBM binding z-score [16] | PBM binding z-score [17] | PBM binding z-score [18] | PBM binding z-score [19] | PBM binding z-score [20]
TCTGCTAGGTCAGTTGGTCCGCTAACGAGCTGCC | 0.769 | 0.595 | -0.724 | 0.186 | 0.781 | 0.869 | -0.334 | 1.28 | 1.13 | 0.949 | 2.64 | 2.46 | 0.84 | 0.95 | -0.535 | -0.0468 | -0.863 | -0.00908 | -1.31 | 3.12
TGTCAAAGTTCAAAAGTAACGTAAGTATCCACAC | 6.34 | 6.07 | 4.09 | 4.04 | 2.53 | 4.83 | 7.77 | 6.63 | 4.65 | 6.63 | -0.0254 | 3.6 | 1.92 | 2.39 | 1.89 | 4.46 | 3.74 | 3.65 | 1.1 | 4.6
TCTTGTAGATCAAAAGGAGGTTAAGAAAGATCGA | 0.895 | 1.83 | 0.268 | 1.37 | -0.229 | 1.81 | 0.335 | 2.02 | 2.91 | 2.36 | 1.99 | 1.45 | 0.192 | 0.409 | 0.066 | 0.871 | 0.0133 | 1.12 | 0.597 | 0.428
TCTGCTAGGTCGGTTGGTCAGCTAACGAGCTGCC | -1.29 | -0.709 | -0.834 | -0.284 | 0.368 | 0.029 | -1.04 | 0.448 | 0.962 | 0.78 | 0.68 | 0.822 | -0.109 | -0.00426 | -1.51 | -0.617 | -0.886 | -0.528 | -1.53 | 0.845
GCTTACGGGTCTAAGGTTATAGCATGAATAGAAT | 0.749 | 0.664 | -0.0717 | 1.2 | -0.249 | 2.66 | 3.28 | 4.67 | 3.06 | 4.64 | 0.0529 | 0.754 | 0.306 | 0.266 | 0.501 | 0.939 | 0.427 | 1.66 | 0.142 | 1.02
TGAATGAGGTTATAAGATCAGGCAACGTTGCAAA | 1.34 | 1.51 | -0.418 | 1.22 | -0.11 | 2.69 | 1.48 | 2.02 | 1.21 | 1.73 | 0.78 | 1.81 | 1.1 | 0.207 | 0.125 | 0.75 | -0.349 | 1.52 | 0.212 | 1.24
TTACCAAGGTGAGCTGAGGTCGTTGCTCCAACTC | 1.27 | 1.21 | -0.608 | 0.819 | -1.17 | 1.42 | -0.334 | 0.661 | -0.351 | 0.141 | 1.08 | 2.12 | -0.398 | -1.21 | -0.419 | 4.75 | 0.304 | 1.6 | -0.876 | 1.74
TCTTGTAGATCAATAGAGCTTAAGAAAGTGCGCT | -0.769 | -0.425 | -0.995 | -0.356 | -0.706 | 0.188 | -0.467 | 0.973 | 2.31 | 1.85 | 1.24 | 0.112 | -0.281 | 0.00059 | -0.672 | -0.158 | -0.534 | -0.251 | -1.02 | -0.557
ATATGTAGGTTATCGGGTCATTAAGTTTGCGCAT | 3 | 2.85 | 1.77 | 2.95 | 1.02 | 5 | 7.09 | 6.08 | 3.81 | 5.71 | 7.51 | 7.55 | 2.77 | 2.29 | 2.72 | 4.08 | 9.55 | 3.8 | 1.51 | 2.62
GCTAGCAGGCCATCTGGGTCACTCAATGACGGGC | 0.0876 | -0.178 | -0.882 | -0.232 | -0.896 | 1.7 | 1.31 | 1.36 | -0.319 | 0.57 | 3 | 3.48 | -0.603 | -1.04 | 0.0368 | 0.27 | -0.407 | 0.713 | -0.51 | 1.67
GCTGATAGGTCAGGTTGGTCAGCTAACGGGTACG | 2.43 | 2.19 | -0.0156 | 1.67 | 0.114 | 2.71 | 0.952 | 1.4 | -0.0509 | 0.754 | 1.74 | 1.49 | -0.568 | -0.567 | 1.32 | 1.25 | -0.432 | 2.23 | -0.0849 | 3.8
GATACAGGGTCAAGACCAGAGTACGCGTATTGAT | 6.27 | 3.79 | 0.0908 | 3.63 | 0.0748 | 5.37 | 5.25 | 4.91 | 1.75 | 3.56 | 1.96 | 3.52 | 1.38 | 0.619 | 1.49 | 3.34 | 0.195 | 3.93 | 0.851 | 4.28
ATCGATAGGTCGACGAGGTGAGTATACACCGTTT | 0.682 | 0.624 | -0.525 | 0.484 | 0.0439 | 1.69 | 1.15 | 0.567 | 0.467 | 0.349 | -0.138 | 0.962 | 0.958 | -0.138 | 0.219 | 0.735 | 0.0845 | 1.6 | 0.235 | 1.65
